Source: PubChem
Giardia FBPA inh-1: inhibitors of Giardia lamblia fructose-1,6-bisphosphate aldolase; purified Giardia FBPA; A8B2U2; actives 0.71% (n = 290,000); Potency, µM (doses to about 59.6 µM), actives largely listed as inhibitors; AID 2451; note: nearly all actives have a fitted effect of over 55% in size
Target sequence (A8B2U2 whole entry, looked up): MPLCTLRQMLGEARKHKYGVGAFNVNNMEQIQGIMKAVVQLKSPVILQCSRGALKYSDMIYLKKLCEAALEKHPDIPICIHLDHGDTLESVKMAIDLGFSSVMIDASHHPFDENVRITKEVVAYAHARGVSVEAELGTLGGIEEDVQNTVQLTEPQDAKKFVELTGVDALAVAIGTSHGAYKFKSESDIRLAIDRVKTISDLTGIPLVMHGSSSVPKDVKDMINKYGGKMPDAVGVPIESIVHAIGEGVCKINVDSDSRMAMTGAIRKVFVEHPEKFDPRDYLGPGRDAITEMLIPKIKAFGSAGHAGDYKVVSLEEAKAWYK
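Giardia FBPA (40 nM reagent) was preincubated 10 min at RT with compound (up to 57.5 uM final), then substrate plus GAPDH/TPI/NAD/arsenate coupling system with diaphorase/resazurin was added; resorufin fluorescence (525/598 nm) was read after 20 min.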
AmpC inh no detg: inhibitors of E. coli AmpC beta-lactamase without detergent; P00811; AmpC nitrocefin hydrolysis, absorbance 480 nm, 0.0001% Triton; Potency, µM (series often up to 57.1 µM), usual class: inhibitors; actives 0.52% (n = 330,000); note: nearly all actives have a fitted effect of over 20% in size
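AmpC (5.3 nM in the dispensed reagent) in 20 mM phosphate pH 7.0 with 0.01% (detergent screen) or 0.0001% Triton X-100 was preincubated with compounds for 15 min at room temperature. Nitrocefin was then added from an 800 uM solution, and hydrolysis was followed at 480 nm.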
AmpC detergent: inhibitors of E. coli AmpC beta-lactamase with detergent. AmpC hydrolysis of nitrocefin, absorbance 480 nm, 0.01% Triton. Potency, µM (series often up to 114 µM), usual class: inhibitors. actives 0.041% (n = 370,000). AID 485294; note: nearly all actives have a fitted effect of over 25% in size
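AmpC (5.3 nM in the dispensed reagent) in 20 mM phosphate pH 7.0 with 0.01% (detergent screen) or 0.0001% Triton X-100 was preincubated with compounds for 15 min at room temperature. Nitrocefin was then added from an 800 uM solution, and hydrolysis was followed at 480 nm.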
NS1 inh: inhibitors of influenza NS1 protein function | Potency, µM (highest dose often 46.1 µM) | actives 0.4% (n = 270,000) | AID 2326; calls by dose curve; note: actives are rising curves; nearly all actives have a fitted effect of over 50% in size
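Compounds were scored for reversing the slow growth caused by influenza A NS1 in S. cerevisiae, measured by optical density at 600 nm. Assay medium contained 2% galactose at pH 6.0; NS1-free yeast of the same strain were the positive control.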
SARS PLP yeast: SARS-CoV PLP inhibition in yeast. S. cerevisiae expressing SARS-CoV PLpro, growth rescue. actives 0.19% (n = 330,000). AID 485353. Potency, µM (series often up to 32.9 µM), actives largely listed as activators; calls by dose curve; note: nearly all actives have a fitted effect of over 55% in size
Giardia growth: blocks growth of Giardia lamblia trophozoites | Giardia lamblia trophozoite growth inhibition | AID 2785 | shares compounds with Giardia FBPA inh-1 | actives 5% (n = 1,500) | Potency, µM (titrated, usually from 57.5 µM), actives largely listed as inhibitors;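 note: trophozoites exposed to compound for 48 h at 37 °C; nearly all actives have a fitted effect of over 70% in size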
Mammalian tox: counter-screen for Giardia aldolase inhibitors: mammalian cell toxicity | shares compounds with Giardia FBPA inh-1 | mammalian cell viability counter-screen, qHTS | Potency, µM (doses to about 57.5 µM), hits mostly inhibitors | actives 4% (n = 1,500) | AID 2786;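 note: Chinese hamster ovary cells used as mammalian cytotoxicity surrogate; viability measured as cellular ATP by luminescence; compound exposure lasted 48 h before reading; nearly all actives have a fitted effect of over 60% in size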
Giardia FBPA inh-2: confirmation of Giardia fructose-bisphosphate aldolase inhibitors | purified Giardia aldolase enzyme activity, qHTS | Potency, µM (series often up to 57.5 µM), hits mostly inhibitors | actives 5% (n = 1,500) | shares compounds with Giardia FBPA inh-1; note: nearly all actives have a fitted effect of over 45% in size
Rabbit aldolase: rabbit FBP aldolase inhibition by Giardia aldolase hits. shares compounds with Giardia FBPA inh-1. Rabbit muscle FBPA enzyme inhibition, selectivity counter-screen. Potency, µM (highest dose often 57.5 µM), actives largely listed as inhibitors. actives 4% (n = 1,500). AID 2794; note: nearly all actives have a fitted effect of over 60% in size
Target sequence (P00883 whole entry, looked up): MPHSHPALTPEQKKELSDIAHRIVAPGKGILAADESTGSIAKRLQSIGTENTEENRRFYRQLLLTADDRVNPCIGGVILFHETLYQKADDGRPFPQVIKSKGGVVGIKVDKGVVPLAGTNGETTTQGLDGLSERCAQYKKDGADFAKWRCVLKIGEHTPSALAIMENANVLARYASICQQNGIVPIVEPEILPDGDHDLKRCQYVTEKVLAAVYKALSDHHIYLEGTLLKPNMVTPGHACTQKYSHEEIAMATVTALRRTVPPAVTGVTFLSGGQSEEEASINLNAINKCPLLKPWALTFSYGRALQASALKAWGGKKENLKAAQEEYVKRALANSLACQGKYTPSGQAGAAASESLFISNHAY
GAPDH coupling: counter-screen for Giardia aldolase inhibitors: GAPDH coupling enzyme; shares compounds with Giardia FBPA inh-1; GAPDH coupling enzyme counterscreen, biochemical, qHTS; Potency, µM (series often up to 57.5 µM), actives largely listed as inhibitors; actives 6% (n = 1,500); AID 2795; note: nearly all actives have a fitted effect of over 55% in size
Numbers stand for hits; n = inactive; u = inconclusive; x = no result given; [ ] = another dose, or the depositor's remark. This is a sample that favours compounds with a hit; in the whole collection about 1.4% have one here. Unless noted, calls come from the whole dose curve; as a rule, active = well fitted curve in the direction sought with a large enough effect; inconclusive = small, poorly fitted or top-dose-only effect, or another doubt; inactive = no such curve, though single readings can be large; an effect the other way counts as inactive or inconclusive.

SMILES	Giardia FBPA inh-1	AmpC inh no detg	AmpC detergent	NS1 inh	SARS PLP yeast	Giardia growth	Mammalian tox	Giardia FBPA inh-2	Rabbit aldolase	GAPDH coupling
COc1ccc(-n2c(=O)cc(N3CCCCCC3)[nH]c2=O)cc1	n	n	n	n	n	x	x	x	x	x
CCOC(=O)c1oc2c(O)c(O)ccc2c(=O)c1-c1nncn1-c1ccccc1	4.5µM	n	n	n	n	n	n	u	u	n
Oc1cc(O)c2c(c1)O[C@H](c1ccc(O)c(O)c1)[C@@H](O)C2	n	n	n	n	n	x	x	x	x	x
COCCCN(Cc1cccs1)S(=O)(=O)c1c[nH]c(C(=O)OC)c1	n	n	n	n	n	x	x	x	x	x
COc1ccc(Cc2c(O)[nH]c(=S)[nH]c2=O)cc1	25µM	n	n	n	n	n[10.4 µM]	n	n	n	n
CCOCc1[nH]c(=S)[nH]c(=O)c1Cc1ccc(OC(C)C)cc1	n	n	n	n	n	x	x	x	x	x
O=C(O)c1cc(-c2ccc3ccccc3n2)nc2ccccc12	u	n	n	n	n	x	x	x	x	x
O=c1[nH][nH]c(=S)n1-c1ccccc1C(F)(F)F	18µM	n	n	n	n	u	n	n	n	n
COC(=O)c1ccc(NS(=O)(=O)NC(=O)c2c[nH]c3ccccc23)cc1	x	n	n	n	n	x	x	x	x	x
COCc1cc(=O)n2[nH]cc(-c3ccsc3)c2n1	n	n	n	n	n	x	x	x	x	x
CCOC(=O)c1sc(NC(=O)C2CC2)cc1C	n	n	n	n	n	x	x	x	x	x
Cc1cccc(C)c1Nc1nnc(SCC(=O)c2ccc(Br)s2)s1	n	n	n	n	u	x	x	x	x	x
CC(C)N1CCc2c(sc(NC(=O)Cc3ccccc3)c2C(N)=O)C1	13µM	n	n	n	n	u	n	n	n	n
O=C(c1ccccc1)N1CCN(Cc2ccccc2C(F)(F)F)CC1	20µM	n	n	x	n	n	n	n	n	n
COc1cccc(OC)c1C(=O)Nc1sc2c(c1C(N)=O)CCN(Cc1ccccc1)C2	13µM	n	n	n	n	n	n	n	n	n
CC(C)NCC(O)c1ccc(C2CCCC2)cc1 (stereo not given)	n	n	u	n	n	x	x	x	x	x
Clc1cccc(OCCn2ccnc2)c1	35µM	n	n	n	n	u	n	n	n	n
O=C(CSc1ccc(-c2ccco2)nn1)N1CCCC1	n	n	n	x	n	x	x	x	x	x
C=CCc1cc(OC)ccc1OCCCCn1cncn1	32µM	n	u	n	u	u	n	n	n	n
O=C(COC(=O)c1ccccc1[N+](=O)[O-])NNC(=O)c1cccs1	n	n	n	n	n	x	x	x	x	x
O=C(O)c1cc(-c2cc(C(=O)O)c3ccccc3n2)nc2ccccc12	2.5µM	n	n	n	n	n	n	n	n	n
C=CCc1cc(C)cc(C)c1OCCn1cncn1	n	n	n	n	n	x	x	x	x	x
CCN1CCc2c(sc(NC(=O)C3CCCCC3)c2C(=O)OC)C1	18µM	n	n	n	n	n	n	n	n	n
Cc1ccc([C@@H]2[C@@H]3C(=O)N(c4ccccc4)C(=O)[C@@H]3[C@]3(C)C(=O)N(Cc4ccccc4)CC(=O)N23)o1	n	n	u	n	n	x	x	x	x	x
O=C(Nc1cnc2sccn2c1=O)c1ccc(Cl)cc1Cl	n	n	n	n	n	x	x	x	x	x
SMILES	Giardia FBPA inh-1	AmpC inh no detg	AmpC detergent	NS1 inh	SARS PLP yeast	Giardia growth	Mammalian tox	Giardia FBPA inh-2	Rabbit aldolase	GAPDH coupling
C=CCN(CC#CCOc1ccccc1OC)CC=C	20µM	n[2.29 µM]	n	n	n	n[10.4 µM]	n	n	n	n
COc1cc([N+](=O)[O-])ccc1NC(=O)COC(=O)C1=NN(c2ccccc2)C(=O)CC1	x	n	x	x	n	x	x	x	x	x
COCCNC(=O)C(c1ccc(C)cc1)N(C(=O)CCC(=O)Nc1ccccn1)c1ccccc1C (stereo not given)	n	n	n	n	n	x	x	x	x	x
COc1cccc(C(=O)N2CCN(Cc3ccccc3Br)CC2)c1	16µM	n	u	n	n	n[10.4 µM]	n	n	n	n
CCOc1cc(NC(=S)NCc2ccco2)c(OCC)cc1NC(=O)CC(C)C	n	n	n	n	n	x	x	x	x	x
COC(=O)c1ccc(C(=O)O)nc1	20µM	n	n	n	n	n	n	n	n	n
CCC(=O)Nc1sc2c(c1C(=O)OC)CCN(Cc1ccccc1)C2	13µM	n	n	n	n	n	n	n	n	n
CN1CCc2c(sc(NC(=O)c3cc(Cl)sc3Cl)c2C(N)=O)C1	32µM	n	n	n	n	n	u	n	n	n
Cc1nn2c(=S)[nH]nc2[nH]c1=O	11µM	n	n	x	n	n[10.4 µM]	n	n	n	n
Cc1cccn2c(CNCCc3ccccn3)c(C(=O)N3CCOCC3)nc12	n	n	n	n	n	x	x	x	x	x
C=CCNC(=S)N1CCN(Cc2ccc3c(c2)OCO3)CC1	7.1µM	n	n	n	n	n	n	n	n	n
CCc1ccc(Nc2n[n+](-c3ccccc3)c(-c3ccc(N(CC)CC)cc3)s2)cc1	25µM	n	n	n	n	n	u	n	n	n
COc1cc(OC)cc(C(=O)N2CCN(Cc3ccccc3[N+](=O)[O-])CC2)c1	18µM	n	n	n	n	n[10.4 µM]	n	n	n	n
Cc1ccc(NC(=O)CN(C)C(=O)COc2cccc3cccnc23)cc1	11µM	n	n	n	n	n	n	13µM	u	u
CON/C=N/C(=S)Nc1ncc(C(F)(F)F)cc1Cl	6.3µM	n	n	x	n	u	n	n	n	n
CCN(CC(=O)Nc1c(F)cccc1F)C(=O)c1cc2c(cc1Cl)N1CCCCCC1=NS2(=O)=O	x	n	n	x	n	x	x	x	x	x
Cc1ccc(-n2ncc3c(=O)n(CC(=O)N(C)C)cnc32)cc1	n	n	n	n	n	x	x	x	x	x
COc1ccc(C(=O)N2CCN(Cc3ccccc3[N+](=O)[O-])CC2)cc1	u	n	n	n	n	x	x	x	x	x
NC(=O)CC(NC(=O)c1ccc(Br)cc1)c1ccc(NC2CCCCCCC2)c([N+](=O)[O-])c1 (stereo not given)	n	n	n	n	n	x	x	x	x	x
CC1=NN(c2ccccc2)C(=O)C1N=Nc1cccc(O)c1 (stereo not given)	10µM	n	n	n	n	u	n	n	n	n
Cc1cccc2c(N)c3c(nc12)N(C)CC3	16µM	n	n	n	n	u	n	n	n	n
Cc1csc(=O)n1CCC(=O)NCc1ccc(F)cc1	x	n	x	x	n	x	x	x	x	x
O=C(c1ccc(S(=O)(=O)N2CCCC2)cc1)N1CCCCC1	x	n	n	x	n	x	x	x	x	x
O=C(CSc1nc2nc(-c3cccs3)cc(C(F)(F)F)c2c(=O)[nH]1)Nc1c(F)c(F)c(F)c(F)c1F	n	n	n	n	n	x	x	x	x	x
